Molecules are shown by their SMILES. Screen size: about 48,000 compounds; about 13,000 (27%) showed an effect of 50% or more. The list shows a part of the results.

The test relates to Wolbachia pipientis. As to the kind of experiment: Anti-Wolbachia Cell-Based Screen. The format is functional. The arrangement: scale not given: in the data most compounds retested in dose-response had high values. The following applies: 5 µM.
For the compound `COCCN(CC(N)=O)CC1CCCN(C2Cc3ccccc3C2)C1` (configuration not stated), the “Percent Effect” value is reported as -0.9874%.
Consider `CCOc1ccc(C(=O)N(CCOC)Cc2c(C)nn(CC)c2C)o1`, for which the “Percent Effect” value is -1.11%.
The figure for `COC(=O)CCN1CCC(C(=O)c2cc(F)ccc2F)CC1` is -15.76%; for `O=C(O)c1ccnc(-c2ccnc(COc3cccc(F)c3)n2)c1` it is -102.4%; for `Cc1cn2c(n1)CCC(NS(=O)(=O)c1sc(C)nc1C)C2` (configuration not stated) it is -17.67%.
The figure for `CN(C)Cc1noc2c1CN(C(=O)c1ccncc1)CC2.O=C(O)C(F)(F)F.O=C(O)C(F)(F)F` is -9.47%; for `Cn1cc(N2C[C@@H]3CN(CC4CCOCC4)C[C@@H]3C2=O)cn1.O=C(O)C(F)(F)F` it is -5.316%; for `FC1(F)CCN(Cc2ccncc2)CC12CCN(c1cnccn1)C2.O=C(O)C(F)(F)F.O=C(O)C(F)(F)F.O=C(O)C(F)(F)F` (configuration not stated) it is 91.26%.
Under `Cc1nc(-c2ccccc2)sc1CNC1CCc2ncnn2C1` (configuration not stated) stands 88.63%; under `CCN(CC)S(=O)(=O)c1ccc2c(c1)N(Cc1ccncc1)C(=O)CS2`, 122%.
Regarding `COCCN(Cc1cccs1)C(=O)C1CCCN(C(N)=O)C1` (configuration not stated), the “Percent Effect” value was 11.05%.
Under `O=C(O)C(F)(F)F.O=C(O)C(F)(F)F.O=c1ccc2c(n1Cc1cccnc1)CCN(CC1CCOC1)CC2` (configuration not stated) stands -12.29%; under `Cc1ccc2c(c1)C1(CCN(C(N)=O)CC1)CN2CC1CC1`, 104%; under `CC(NC(=O)NCCCn1cncn1)c1ccccc1Cl` (configuration not stated), -1.417%.
The figure for `CCN1CCC(CNCc2c[nH]nc2C(C)(C)C)C1.Cl` (configuration not stated) is 95.83%; for `Cc1ccc(C(=O)N2CCOc3nc(C)ccc32)c(F)c1` it is -2.508%; for `CCNC(=O)[C@@H]1C[C@H](N)CN1C(=O)c1cccc(CCC(C)(C)O)c1` it is 102.7%.
The figure for `O=C(c1ccoc1)N1CC[C@@H]2[C@@H](CC1)OCCN2c1cccnc1` is -2.409%; for `CCc1nnc2n1CCN(c1nc(C)cc(N(C)C)n1)C2` it is 1.842%; for `CCC(c1nc(CC(C)C)nn1-c1ccccn1)n1cccn1` (configuration not stated) it is -7.483%.
With `CN(C)CCO[C@@H]1CC[C@H]2[C@H]1OCCN2C(=O)c1ccc(F)cc1.O=C(O)C(F)(F)F`, the “Percent Effect” value came out at 97.45%.
The figure for `Cc1cc(C)n(-c2ccc(C(=O)N3CCCC3c3cnn(C)c3)cc2)n1` (configuration not stated) is -0.5529%.
Under `O=C(C1CCCc2[nH]ncc21)N1CCCCCC1` (configuration not stated) stands 7.18%.
Turning to `NC(=O)CNC(=O)c1cc(Cn2cnc3ccccc32)[nH]n1`, the “Percent Effect” value was -4.781%.
The figure for `O=C(Cc1ccc(F)cc1Cl)N1C[C@@H](CN2CCC(O)CC2)[C@@H](CO)C1` is -45.53%; for `COc1ccc(OC)c(C(=O)N(C)Cc2ncc(C)c(OC)c2C)c1` it is -4.561%.
For `c1cnnc(-c2noc(CCN3CCCO3)n2)c1`, the “Percent Effect” value is 93.6%.
In the case of `CCn1cnnc1CNC(=O)N1CCN(Cc2ccccc2)CC1`, the “Percent Effect” value was 4.693%.
In the case of `CC(C)CN1CC2(CCN(C(=O)C3CNC(=O)N3)CC2)CC1=O` (configuration not stated), the “Percent Effect” value was found to be -19.59%.
For `O=C(NCCCNC(=O)c1ccc(F)cc1F)c1cccc(O)c1`, the “Percent Effect” value came to 113.1%.
Under `Cn1c(=O)[nH]c(=O)n2c(CC(=O)Nc3c(Cl)cccc3Cl)cnc12` stands 100.8%; under `O=c1c2ccccc2nc2n1CCN(Cc1cccs1)CC2`, -4.199%; under `COc1c(C2CCCN2c2ncnc3c2cnn3C)c(C)nn1C` (configuration not stated), -11.95%.
Under `Cc1csc(CN2C[C@@H]3CN(CC4CCOCC4)CCO[C@@H]3C2)n1` stands -2.484%; under `Cc1nnc(CN2C[C@H](NC(=O)CC3CCCC3)[C@@H](C3CC3)C2)s1`, -5.316%.
The figure for `CSc1ccc(-c2nc(CN3CCC(CN)C3)c(C)o2)cc1` (configuration not stated) is -1.027%; for `Cc1nc(C(=O)N2CCOC(Cc3ccccc3)C2)co1` (configuration not stated) it is 119.2%; for `O=c1cc(-c2cc(O)cc(CCC3CCCCN3)c2)cc[nH]1` (configuration not stated) it is 29.58%.
As to `CN(C)S(=O)(=O)N1CC[C@]2(O)CCN(c3cc(C#N)ccn3)C[C@@H]2C1`, the “Percent Effect” value was -4.757%.
The figure for `COCC(=O)N1CC[C@H]2C[C@H](c3nnc(C4CC4)o3)O[C@@H]2C1` is 59.46%; for `CCC1CN(c2cnn(C)c(=O)c2Br)CCO1` (configuration not stated) it is 20.16%; for `Cc1ccc(C(=O)NC(C)CN2CCCC2=O)c(=O)[nH]1` (configuration not stated) it is -26.01%.
Take `Cc1cc(CN(C)c2nc(-c3ccccn3)nc3c2CCNCC3)n[nH]1`: the “Percent Effect” value is reported as -2.668%.
Under `O=C(c1ccc2c(c1)[nH]c(=O)n2C1CCCC1)N1CCCSCC1` stands -3.459%; under `COc1cc(CN(C)C(=O)Nc2cc(C)on2)ccc1SC`, -6.064%; under `O=C(CC1CCCC1)N1CC[C@H]2[C@H]1CCN2c1nncs1.O=C(O)C(F)(F)F`, 10.49%.
For the compound `CC(C)n1cc(C(=O)NCCN(C)C)c2n[nH]c(=O)c-2c1`, the “Percent Effect” value is 115.3%.
With `CC(C)c1nc(C2CCCN2Cc2ccno2)no1` (configuration not stated), the “Percent Effect” value is recorded as -3.719%.
The figure for `CN(Cc1cccnc1)Cc1cncc2c1CCN(Cc1ccoc1)C2.Cl.Cl.Cl` is 98.31%.
With `Cn1cc(C(=O)NCc2ccc(N3CCNC(=O)C3)c(F)c2)cn1`, the “Percent Effect” value was -29.09%.
Consider `Cc1nsc(N2CCc3sccc3C2)n1`, for which the “Percent Effect” value is reported as 15.05%.
The figure for `CCC(OC)C(=O)NCC1CCN(c2cnn(C)c(=O)c2)CC1` (configuration not stated) is -16.23%.
With `CCC1(CC)C(=O)NC(=O)N=C1Nc1ccc(C)cc1`, the “Percent Effect” value came to 121.1%.
On to `Cn1nc(CN2CCCC2)c2c1CN(C(=O)c1ccncc1F)CC2`, for which the “Percent Effect” value is reported as -1.138%.
Turning to `Cc1ccsc1[C@@H]1CCN(C(=O)Cc2ccc(O)cc2)C[C@H]1O`, the “Percent Effect” value is on record as -5.599%.
The figure for `Cn1nc(COCC2CC2)c2c1CN(CC1CC1)CC2.O=C(O)C(F)(F)F.O=C(O)C(F)(F)F` is 100.4%; for `COc1nc2c(cc1C(=O)N1CC[C@H](CO)[C@@H](O)C1)CCC2` it is 9.103%.
The figure for `CCn1ccnc1CN1CCCN(C(=O)C2(C#N)CCCCC2)CC1` is -5.352%; for `COC1CCCN(c2nc(C)nc3c2CCN(Cc2ccco2)CC3)C1` (configuration not stated) it is -0.6049%; for `CCN(Cc1cccc(F)c1)S(=O)(=O)N1CCOCC1` it is -36.14%.
Under `CC(NC(=O)NCc1ccccc1Cl)c1ccccn1` (configuration not stated) stands 111.7%; under `CN1CCN(C(=O)c2ccc(Cn3cc(Br)cn3)cc2)CC1`, -6.635%; under `CCCNC(=O)c1nc2c(o1)CN(C(=O)CN(C)C)C2`, 2.652%.
`Cc1cc(CNC(=O)c2cc(NC(=O)C(C)C)ccc2Cl)no1`: the “Percent Effect” value is 18.73%.
Under `Cc1csc(C2CCCCN2C(=O)CN(C)C2CC2)n1` (configuration not stated) stands 3.375%; under `CC(=O)c1cc(CN2CCCCC2c2nc3cc(F)ccc3[nH]2)cs1` (configuration not stated), -8.075%; under `COc1cc2cc(C)c(SCCN3CCCCC3)nc2cc1OC.Cl`, 107.6%.
The figure for `CC(=O)c1cn(CCC(=O)N[C@H](C(=O)O)C(C)C)c2ccccc12` is 14.47%; for `CC(NC(=O)N1CCc2ccccc2C1)c1nncn1C` (configuration not stated) it is -2.02%.
In the case of `COC(=O)c1cccc2nc([C@H]3CCN(C4CCN(C)CC4)C3)oc12`, the “Percent Effect” value is recorded as -2.242%.
The figure for `CCC(=O)N1CCC(c2nc(C)c3c(n2)N(C)CCC3)CC1` is 112.7%.
The figure for `Cc1sc2nc(C(F)(F)F)nc(N3CCN(S(C)(=O)=O)CC3)c2c1C` is 0.8403%.
With `Cn1ccnc1-c1cn(CCc2nnc(N)s2)nn1`, the “Percent Effect” value turned out to be 90.14%.
The figure for `CN(Cc1ccncc1)Cc1nccn1Cc1ccccc1` is 10.06%; for `CC(C)Cc1cc(NC(=O)c2ccncc2)n(C)n1` it is 97.89%; for `CC(C)CC(=O)N(C)Cc1nc(C(F)(F)F)cs1` it is 105.6%.
The figure for `COc1cc(-c2n[nH]c(CC#N)n2)cc(OC)c1OC` is 137.1%.
Under `COc1ccc(-n2ccnc2-c2cnc(C(C)C)nc2)cc1C(=O)O` stands -1.473%.
Turning to `Cc1cccc(S(=O)(=O)NC2CCN(CC(F)(F)F)C2)c1` (configuration not stated), the “Percent Effect” value is -3.118%.
Under `COc1ccc(C(=O)N(C2CC2)C2CC(=O)NC2=O)cc1` (configuration not stated) stands -6.531%.
The figure for `O=C(c1ccc(=O)[nH]n1)N1CCc2ccccc21` is 6.411%.
Under `CN(C)C(=O)CN1CCCc2c(F)cc(Br)cc21` stands 1.685%.
As for `CCOc1ccc(N2CCCN=C2NC(=O)c2cccc(Cl)c2)cc1`, the “Percent Effect” value was -0.7192%.
The figure for `CCc1n[nH]c(C2CN(C(=O)c3ccc4c(c3)COC4)CCO2)n1` (configuration not stated) is 136%; for `O=C(C1CC1)N1CCC(Oc2ccccc2Cl)CC1` it is -14.42%; for `COc1cc(C2CC(=O)c3c(O)cc(O)cc3O2)ccc1O` (configuration not stated) it is 4.847%.
Under `CNC(=O)c1c(C)cccc1NCc1nnc(C2CC2)o1` stands -4.757%; under `Cc1cnn(C2CCCN(C(=O)c3ccc(-n4cccn4)nc3)C2)c1` (configuration not stated), 95.03%; under `COCCN1CCN(C)C2(CCN(C(=O)c3ccnnc3)CC2)C1=O.O=C(O)C(F)(F)F`, 1.549%.
Under `CN(C)Cc1nn(C)c2c1CN(S(=O)(=O)c1ccccc1F)C2` stands 3.844%.
In the case of `Cc1ccc(OCCC(=O)N2CCCC(n3nc(C)nc3C)C2)cc1` (configuration not stated), the “Percent Effect” value is recorded as 93.22%.
The figure for `CN(C)CC(=O)N1Cc2ncn(C)c2C(COCC2CCOCC2)C1` (configuration not stated) is 11.09%; for `COc1ccc(CC2CN(C(=O)c3coc(C)n3)CCO2)cc1` (configuration not stated) it is 123%; for `COc1ccc(CN2CC[C@@H]3CN(S(C)(=O)=O)CCO[C@@H]3C2)cc1.O=C(O)C(F)(F)F` it is 4.247%.
The figure for `Cc1cccc(NC(=O)[C@@H]2CCCN2CC(=O)N2CCCCCC2)n1` is 2.208%.
As to `CC(C)n1cnnc1CN(C)C1CCCNC1` (configuration not stated), the “Percent Effect” value is listed as -12.15%.
On to `CN(C)C(=O)N1CCN(C(=O)c2ccccc2)CC2(CNC(=O)C2)C1` (configuration not stated), for which the “Percent Effect” value was 9.343%.
Under `O=C(Nc1ccccc1OC1CCOC1)c1[nH]nc2c1CCCC2` (configuration not stated) stands 13.6%; under `Cc1nccn1CCC1CCN(c2ccncn2)CC1`, -24.71%.
Under `CCc1nccn1CCNC1CCN(c2nc3ccc(Cl)cc3s2)CC1` stands -30.49%; under `CC(NCc1ccco1)c1nnc2n1CCCC2` (configuration not stated), -19.1%.
The figure for `CN(C)c1ncccc1CNC(=O)N1CCCC1CN1CCCCC1` (configuration not stated) is 7.687%; for `O=C(Cc1ccc2c(c1)CCCC2)N[C@@H]1CC[C@@H](n2ccnc2)[C@@H]1O` it is 128.7%; for `CC(O)CC(C)(C)CNS(=O)(=O)c1cccc(Cl)c1C#N` (configuration not stated) it is -3.91%.
Turning to `CS(=O)(=O)NCc1ccc(NC(=O)CC2=CCCCC2)cc1`, the “Percent Effect” value is given as 0.7476%.
Turning to `O=C(Nc1ccc(Cl)cn1)C1CCCN(CCc2ccncc2)C1` (configuration not stated), the “Percent Effect” value was -1.04%.
Under `Cc1nc2cc(C(=O)N(CCC#N)CC3CCCO3)ccc2[nH]1` (configuration not stated) stands 103.2%.

(Values after ChEMBL document CHEMBL3988442, “University of Dundee, Small-Polar-MMV Screening Library” (2021).)
